Data from the supplement of paper PMC7530171.
“And” between values parts separate entries of the source, which are not always exact repeats. Identical values can stand only once. Counter-ions that a name gives are not always drawn. ± gives the standard deviation.

The compounds below were run on THP-1 (assay: THP-1 cell loss relative to DMSO control; higher = more host cell loss (toxicity); extreme values may be limits of the assay). Settings: 10 µM; 4 days; infection: M. tuberculosis H37Rv.
Description: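 OICR kinase inhibitor library screened in duplicate at 10 uM against M. tuberculosis-infected THP-1 macrophages, 4 days at 37 C. THP-1 cell loss (cytotoxicity or loss of adherence) was quantified from Hoechst-stained nuclei counts by high-content imaging and normalised to the 1% DMSO control; 100 = complete loss of host cells.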

In order of rising THP-1 cell loss:
1. C/C(=N\N=C(N)N)c1ccc(NC(=O)c2cc3cccc([N+](=O)[O-])c3[nH]2)cc1  0%
2. Cn1cnc2c(NCc3ccccc3)nc(NCCO)nc21 [Olomoucine]  3.14 ± 4.4%
3. Nc1[nH]nc2nc3ccccc3nc12  3.97 ± 5.6%
4. O=c1c(-c2ccc(O)cc2)coc2cc(O)cc(O)c12 [Genistein]  4.45 ± 2.2%
5. Cc1cc(F)c(Nc2ncnc3cc(OCc4ccccc4)ccc23)cc1O  5.29 ± 7.5%
6. COc1cc2nccc(Oc3ccc(NC(=O)Nc4ccc(F)cc4F)c(F)c3)c2cc1OC  8.51 ± 5.2%
7. C[C@@H]1CCN(C(=O)CC#N)C[C@@H]1N(C)c1ncnc2[nH]ccc12  9.64 ± 8.9%
8. c1ccc(-c2n[nH]c3c2oc2ccccc23)cc1  9.81 ± 5.6%
9. Nc1nccc(-c2ccc3noc(-c4ccc(Cl)cc4)c3c2)n1 [PIM 1 Inhibitor 2]  9.99 ± 7.3%
10. CCOc1cc(/C=C(\C#N)C(N)=O)cc(CSc2ccccc2)c1O  10.3 ± 14%
11. COC(=O)c1ccc2c(c1)NC(=O)/C2=C(\Nc1ccc(N(C)C(=O)CN2CCN(C)CC2)cc1)c1ccccc1  10.48 ± 0.013%
12. Nc1cccc(-c2cc3c(Oc4cccc(O)c4)ncnc3[nH]2)c1  25.7 ± 7.3%
13. O=c1cc(-c2cccc3c2Sc2ccccc2S3)oc(N2CCOCC2)c1  26.6 ± 14%
14. CCN(CC)CCCCN1c2ccccc2Oc2ccc(Cl)cc21 [10-DEBC hydrochloride]  29.4 ± 13%
15. CC[C@H](Nc1ncnc2[nH]cnc12)c1nc2cccc(F)c2c(=O)n1-c1ccccc1  35.9 ± 6.3%
16. Clc1ccc(Nc2nnc(Cc3ccncc3)c3ccccc23)cc1 [Vatalanib dihydrochloride]  39.2 ± 3.4%
17. Cc1ccc(S(=O)(=O)Nc2nc3ccccc3nc2Nc2ccc3nsnc3c2)cc1  40.9 ± 5.2%
18. CO[C@H]1C[C@@H]2CC[C@@H](C)[C@@](O)(O2)C(=O)C(=O)N2CCCC[C@H]2C(=O)O[C@H]([C@H](C)C[C@@H]2CC[C@@H](OC(=O)C(C)(CO)CO)[C@H](OC)C2)CC(=O)[C@H](C)/C=C(\C)[C@@H](O)[C@@H](OC)C(=O)[C@H](C)C[C@H](C)/C=C/C=C/C=C/1C [Temsirolimus]  43 ± 2%
19. O=C1NC(=O)[C@@H](c2cn3c4c(cccc24)CCC3)[C@@H]1c1c[nH]c2ccccc12  43.4 ± 7.2%
20. CCOc1cc2ncc(C#N)c(Nc3ccc(OCc4ccccn4)c(Cl)c3)c2cc1NC(=O)/C=C/CN(C)C [Neratinib]  55.4 ± 63%
21. COc1cc(Nc2c(C#N)cnc3cc(OCCCN4CCN(C)CC4)c(OC)cc23)c(Cl)cc1Cl [Bosutinib]  59.6 ± 15%
22. Cc1csc(-c2nnc(Nc3ccc(Oc4ncccc4-c4ccnc(N)n4)cc3)c3ccccc23)c1  62.4 ± 53%
23. O=C(O)c1ccc2c(c1)nc(Nc1cccc(Cl)c1)c1ccncc12  66.8 ± 1.6%
24. CN(C)C/C=C/C(=O)Nc1cc2c(Nc3ccc(F)c(Cl)c3)ncnc2cc1O[C@H]1CCOC1  77.6 ± 2.9%
25. N#CCNC(=O)c1ccc(-c2ccnc(Nc3ccc(N4CCOCC4)cc3)n2)cc1  100%
26. Cc1cc(C(=O)NOCCO)c(Nc2ccc(I)cc2F)n(C)c1=O  100%
27. Cc1ccc(Nc2nccc(N(C)c3ccc4c(C)n(C)nc4c3)n2)cc1S(N)(=O)=O [Pazopanib hydrochloride]  100%
28. CN(c1ncccc1CNc1nc(Nc2ccc3c(c2)CC(=O)N3)ncc1C(F)(F)F)S(C)(=O)=O  100%
29. O=S(=O)(Nc1ccccn1)c1ccc(N=Cc2c(O)[nH]c3ccc4ncsc4c23)cc1  100%
30. CN1CC[C@H](c2c(O)cc(O)c3c(=O)cc(-c4ccccc4Cl)oc23)[C@H](O)C1 [Alvocidib]  100%
31. Nc1ncnc2c1c(I)cn2[C@@H]1O[C@H](CO)[C@@H](O)[C@H]1O [5-Iodotubercidin]  100%
32. CN(C)CCCn1cc(C2=C(c3c[nH]c4ccccc34)C(=O)NC2=O)c2ccccc21 [Bisindolylmaleimide I hydrochloride]  100%
33. CCOc1cc(N2CCC(O)CC2)ccc1Nc1ncc2c(n1)N(C)c1ccccc1C(=O)N2C  100%
34. Cc1ccc(NC2=CC(=O)c3sc(C)nc3C2=O)cc1 [Ryuvidine]  100%
35. COc1cc(O)c2c(c1)/C=C/C[C@H](O)[C@H](O)C(=O)/C=C\C[C@H](C)OC2=O [(5Z)-7-Oxozeaenol]  100%

With `Fc1ccc(-c2nc3n(c2-c2ccncc2)CCS3)cc1` the THP-1 cell loss was 7.21% and 5.2%.
